{"source": "PubChem BioAssay (EPA / NIEHS)", "note": "Active and inactive are the calls of the source. How the source made its calls: active means hit-call score of the fitted dose curve at least 0.9, where 1 is the maximum; inactive means score below 0.9.", "data": [{"read-out": "Glutamate-cysteine ligase catalytic (GCLC), GCLC (gene 2729)", "assay": "LTEA_HepaRG_GCLC: Life Technologies and Expression Analysis (LTEA) Assay for Glutamate-cysteine ligase catalytic (GCLC) using HepaRG (AID 2283498)", "conditions": "mRNA level, 48 h; actives raise or lower the signal", "experimental": "LTEA_HepaRG is a cell based, multiplexed-readout assay that uses HepaRG, a human liver cell line, with measurements taken at 48 hours after chemical dosing on a 96-well plate.LTEA_HepaRG_GCLC is one of 102 assay component(s) measured in the LTEA HepaRG cell culture assay. It is a marker of Oxidative Stress.Data from the assay component LTEA_HepaRG_GCLC was analyzed into 1 endpoint. This assay endpoint, LTEA_HepaRG_GCLC, was analyzed with bidirectional fitting relative to DMSO as the negative control and baseline of activity. Using a type of inducible reporter, measures of mRNA induction for gain or loss-of-signal activity can be used to understand regulation of transcription factor activity. To generalize the intended target to other relatable targets, this assay endpoint is annotated to the ligase intended target family, where the subfamily is C-N ligase.\nA total of 1060 chemcials from the ToxCast library were tested in eight-point concentration-response experiments. Cell culture and cytotoxicity assays were conducted at Thermo Fisher Scientific's Custom Services facility (Madison, WI). A single lot of human HepaRG cells (Thermo Fisher Scientific, Frederick, MD) was used for the cell culture experiments. 96-well format collagen type I coated plates of human HepaRG cells were prepared using established methods. Briefly, cryopreserved HepaRG cells were thawed, plated at a density of approximately 100,000 cells/well in HepaRG Thaw, Plate, and General Purpose media (HPRG770, Thermo Fisher Scientific), and incubated for 48 hours. 0.5% DMSO was selected as vehicle control to balance the requisite need of DMSO in HepaRG cultures to maintain differentiation (for example, baseline metabolism, proportions of hepatocytes vs. cholangiocytes), while enabling further hepatic receptor pathway activation (for example, PXR and CAR) in response to chemical exposure. 48 hours after plating, the culture medium was replaced with HepaRG Serum-Free Incudtion Media. Cells were exposed to each test chemical in duplicate and maintained in CO2 incubators for another 48 hours. Chemical plates were thawed to room temperature and 200x concentrations of treatment groups were prepared. 8-point conentration-reponse curves were made with the highest exposure at 100 uM, followed by half-log dilutions, all in 0.5% DMSO. Each test plate contained variouse controls, induction positive controls (1mM phenobarbital), cytotoxicity positive controls ([…] aflatoxin B1), vehicle controls (0.5% DMSO), and total lysis controls (0.5% DMSO). Cell morphology images were taken using an Essen IncuCyte FLR automated microscope, with six 96-well plates imaged in about 24 minutes. Images were captured and exported and JPEG files. Spent culture media was transfered to black-well plates for the LDH assay, and remaining media was sorted at -80 C for later use. Cells were treated with RLT buffer and frozen until shipped for gene expression analysis. Total RNA was isolated from the cell suspension in 75 uL of Buffer RLT (Qiagen, Germantown, MD 20874) by Quintiles/Expression Analysis (Durham, NC) using a custom isolation procedure. Total RNA from each plate well was transferred to a preamplification plate. Fluidigm's 96.96 Dynamic ArrayTM (Fluidigm, Amsterdam, the Netherlands) technology was used for gene expression analyses by quantitative reverse transcription polymerase chain reaction (qRT-PCR, performed by Quintiles/Expression Analysis, Durham, NC)89. Standard TaqManTM Assays (Applied Biosystems/ThermoFisher Scientific, Foster City, CA) were used to assess the expression of 93 genes selected based on their selectivity and sensitivity to important hepatic receptors known to be modulated by environmental chemicals; importance in human hepatocyte functionality; and hepatotoxicity. […]", "values": [{"molecule": "C[C@]12C[C@H](O)[C@H]3[C@@H](CCC4=CC(=O)CC[C@@]43C)[C@@H]1CC[C@@H]2C(=O)CO", "outcome": "inactive"}, {"molecule": "CCCCOC(=O)C(C)Oc1ccc(Oc2ccc(C(F)(F)F)cn2)cc1", "note": "(stereo not given)", "outcome": "inactive"}, {"molecule": "Oc1ccc(C(c2ccc(O)cc2)C(Cl)(Cl)Cl)cc1", "AC50": "77.2 µM (active)"}, {"molecule": "CC1(C)C(C=C(Cl)Cl)C1C(=O)OCc1cccc(Oc2ccccc2)c1", "note": "(stereo not given)", "outcome": "inactive"}, {"molecule": "C#CCOC(=O)[C@@H](C)Oc1ccc(Oc2ncc(Cl)cc2F)cc1", "outcome": "inactive"}, {"molecule": "c1ccc(Nc2ccccc2)cc1", "outcome": "inactive"}, {"molecule": "CC(C)CCCCCCc1ccc(O)cc1", "outcome": "inactive"}, {"molecule": "CCCCCCC(C)OC(=O)COc1nc(F)c(Cl)c(N)c1Cl", "note": "(stereo not given)", "outcome": "inactive"}, {"molecule": "S=C([S-])NCCNC(=S)[S-].[Mn+2]", "outcome": "inactive"}, {"molecule": "CCN(CC)C(=O)c1cccc(C)c1", "outcome": "inactive"}, {"molecule": "C=CCOC(Cn1ccnc1)c1ccc(Cl)cc1Cl", "note": "(stereo not given)", "AC50": "88.7 µM (active)"}, {"molecule": "CCC(C)OC(=O)N1CCCCC1CCO", "note": "(stereo not given)", "outcome": "inactive"}, {"molecule": "CC(C)(C)[C@@H](O)[C@@H](Cc1ccc(Cl)cc1)n1cncn1", "outcome": "inactive"}, {"molecule": "CCNc1nc(N)nc(Cl)n1", "outcome": "inactive"}, {"molecule": "CCCOC(=O)NCCCN(C)C", "outcome": "inactive"}, {"molecule": "c1ccc2[nH]c(-c3cscn3)nc2c1", "AC50": "50 µM (active)"}, {"molecule": "COCCO", "outcome": "inactive"}, {"molecule": "CCOC(=O)c1ccc(O)cc1", "outcome": "inactive"}, {"molecule": "CCCN(CCC)C(=O)SCC", "outcome": "inactive"}, {"molecule": "CCOC(=O)COc1cc(-n2ncc(C(F)(F)F)c(C)c2=O)c(F)cc1Cl", "outcome": "inactive"}, {"molecule": "CC(=O)S[C@@H]1CC2=CC(=O)CC[C@]2(C)[C@H]2CC[C@@]3(C)[C@@H](CC[C@@]34CCC(=O)O4)[C@H]12", "AC50": "50 µM (active)"}, {"molecule": "CC(=O)[C@H]1CC[C@H]2[C@@H]3CCC4=CC(=O)CC[C@]4(C)[C@H]3CC[C@]12C", "AC50": "91.1 µM (active)"}, {"molecule": "S=C(S)NCCNC(=S)S.[Mn+2].[S-]C([S-])=NCCN=C([S-])[S-].[Zn+2]", "outcome": "inactive"}, {"molecule": "C[C@]12CC[C@@H]3c4ccc(O)cc4C[C@@H](CCCCCCCCCS(=O)CCCC(F)(F)C(F)(F)F)[C@H]3[C@@H]1CC[C@@H]2O", "note": "(stereo not given in full)", "AC50": "19.9 µM (active)"}, {"molecule": "CCOC(=O)C(C)Oc1ccc(Oc2cnc3cc(Cl)ccc3n2)cc1", "note": "(stereo not given)", "outcome": "inactive"}, {"molecule": "CCCN(CCC)c1c([N+](=O)[O-])cc(C(F)(F)F)c(N)c1[N+](=O)[O-]", "outcome": "inactive"}, {"molecule": "O=C(O)C1(C(=O)Nc2ccc(Cl)cc2Cl)CC1", "AC50": "50 µM (active)"}, {"molecule": "O=C(Nc1ccc([N+](=O)[O-])cc1Cl)c1cc(Cl)ccc1O", "AC50": "4.26 µM (active)"}, {"molecule": "CSC(=O)c1cccc2nnsc12", "outcome": "inactive"}, {"molecule": "COc1c(Cl)ccc(Cl)c1C(=O)O", "outcome": "inactive"}, {"molecule": "COC(=O)c1ccc(I)cc1S(=O)(=O)NC(=O)Nc1nc(C)nc(OC)n1", "outcome": "inactive"}, {"molecule": "CCSC(=O)N(CC(C)C)CC(C)C", "outcome": "inactive"}, {"molecule": "CN(C)C(=O)Nc1ccc(Cl)c(Cl)c1", "AC50": "35.8 µM (active)"}, {"molecule": "C#C[C@]1(O)CC[C@H]2[C@@H]3CCC4=CC(=O)CC[C@@H]4[C@H]3CC[C@@]21CC", "outcome": "inactive"}, {"molecule": "CCCCOCCOCCOCc1cc2c(cc1CCC)OCO2", "outcome": "inactive"}, {"molecule": "OB(O)O", "outcome": "inactive"}, {"molecule": "O=C(c1ccc(O)cc1O)c1ccc(O)cc1O", "outcome": "inactive"}, {"molecule": "COC(=O)CSc1cc(N=c2sc(=O)n3n2CCCC3)c(F)cc1Cl", "outcome": "inactive"}, {"molecule": "Cc1nn(C)c(Oc2ccccc2)c1C=NOCc1ccc(C(=O)OC(C)(C)C)cc1", "outcome": "inactive"}, {"molecule": "CCCCCOC(=O)COc1cc(N2C(=O)C3=C(CCCC3)C2=O)c(F)cc1Cl", "outcome": "inactive"}]}]}
